# Results filed as inconclusive are left out. Active and inactive are the calls of the source. The calls were made as follows, unless noted: active = hit-call score of the fitted dose curve at least 0.9, where 1 is the maximum; inconclusive = response in the unintended direction; inactive = score below 0.9. Where a SMILES comes first, the peptide text is derived from it. Bridges are numbered along the chain shown (N, C = ends). [ ]: non-standard residue; d: D form. hArg = N=C(N)NCCCC[C@H](N)C(=O)O; Mpa = O=C(O)CCS
# Assays:
# [1] = biological target: Cellular tumor antigen p53 (Homo sapiens) (UniProt P04637); experiment: TOX21_p53_BLA_p3_ratio: Tox21 HCT-116 p53 Agonism Beta-lactamase Assay, Ratio, Phase 3 (AID 2283596)
# Sequence of Cellular tumor antigen p53 (Homo sapiens) (P04637 whole entry, looked up): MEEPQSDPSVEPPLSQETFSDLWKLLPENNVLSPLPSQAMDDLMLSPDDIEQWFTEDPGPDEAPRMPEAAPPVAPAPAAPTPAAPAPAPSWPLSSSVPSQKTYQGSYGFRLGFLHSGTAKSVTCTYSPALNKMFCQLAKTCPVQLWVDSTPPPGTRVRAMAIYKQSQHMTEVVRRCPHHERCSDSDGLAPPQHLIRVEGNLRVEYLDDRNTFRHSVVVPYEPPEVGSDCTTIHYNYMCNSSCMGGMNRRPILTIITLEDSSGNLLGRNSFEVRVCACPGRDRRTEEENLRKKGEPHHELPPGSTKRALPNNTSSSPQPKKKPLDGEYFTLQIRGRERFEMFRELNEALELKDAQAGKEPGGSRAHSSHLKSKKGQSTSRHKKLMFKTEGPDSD
# How it was run: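 Cells were seeded at 4000/well, rested 5 h at 37C, then dosed with DMSO compound solutions (217-fold dilution) for 16 h. CCF4-AM substrate was loaded for 2 h at room temperature, and the 460/530 nm emission ratio was fitted for gain of signal versus DMSO.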
# [2] = TOX21_p53_BLA_p4_viability: Viability Assessment in the Tox21 HCT-116 p53 Agonism Beta-lactamase Assay, Phase 4 (AID 2283597);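 also: hits lower the luminescence signal meaning cytotoxicity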
# How it was run: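 4000 HCT116 cells per well; 5 h attachment; compounds from DMSO, 217-fold dilution; 16 h at 37C. Then CCF4-AM, 2 h RT, followed by CellTiter-Glo, 30 min RT, luminescence. Decrease = cytotoxicity.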
# [3] = TOX21_p53_BLA_p5_viability: Viability Assessment in the Tox21 HCT-116 p53 Agonism Beta-lactamase Assay, Phase 5 (AID 2283600)
# How it was run: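 Decreased CellTiter-Glo luminescence denotes lost viability. Exposure: 16 h at 37C, 5% CO2, with compounds from DMSO stocks diluted 217-fold in wells of 4000 cells.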
# [4] = biological target: Cellular tumor antigen p53 (Homo sapiens) (UniProt P04637); experiment: TOX21_p53_BLA_p5_ratio: Tox21 HCT-116 p53 Agonism Beta-lactamase Assay, Ratio, Phase 5 (AID 2283599)
# How it was run: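 HCT-116 cells carrying a p53-inducible beta-lactamase reporter were seeded at 4000 cells/well and dosed after 5 h with compound in DMSO (217-fold dilution). After 16 h at 37C, CCF4-AM substrate was added for 2 h, and the 460/530 nm emission ratio was scored as gain-of-signal versus DMSO.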
# [5] = biological target: Cellular tumor antigen p53 (Homo sapiens) (UniProt P04637); experiment: TOX21_p53_BLA_p4_ratio: Tox21 HCT-116 p53 Agonism Beta-lactamase Assay, Ratio, Phase 4 (AID 2283601)
# How it was run: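 HCT116 cells carrying an inducible beta-lactamase reporter were plated at 4000 cells/well, rested 5 h, then exposed to compounds in DMSO (217-fold dilution) for 16 h at 37C. CCF4-AM substrate was loaded 2 h at room temperature; 460/530 nm emission ratio scored gain-of-signal versus DMSO.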
# [6] = CCTE_Harrill_HTTr_Viability_MCF7: CCTE's 6-hour Cell Viability Assessment for the High-Throughput Transcriptomics (HTTr) Platform, in MCF-7 cells cultured in DMEM + 10% fetal bovine serum, Harrill Lab (AID 2284010; active = hit-call score of the fitted dose curve at least 0.9, where 1 is the maximum; inactive = score below 0.9)
# How it was run: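 Propidium iodide exclusion, imaged by high-content analysis, gauged viability after a six-hour exposure across eight concentrations. Cells were MCF-7 grown in DMEM with 10% fetal bovine serum; fits run in both directions against DMSO.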
# [7] = CCTE_Harrill_HTTr_Apoptosis_MCF7: CCTE's 6-hour Apoptosis Assessment for the High-Throughput Transcriptomics (HTTr) Platform, in MCF-7 cells cultured in DMEM + 10% fetal bovine serum, Harrill Lab (AID 2284011; active = hit-call score of the fitted dose curve at least 0.9, where 1 is the maximum; inactive = score below 0.9)
# How it was run: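 MCF-7 cells in DMEM + 10% FBS exposed 6 h to chemicals over an eight-point dilution series. Caspase-3/7 activation imaged by high-content CellEvent Green staining; fitted bidirectionally versus DMSO.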
# [8] = CCTE_Harrill_HTTr_CellCount_MCF7: CCTE's Cell Proliferation Assessment for the High-Throughput Transcriptomics (HTTr) Platform, Harrill Lab (AID 2284012);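 also: cells exposed to compound for six hours; intended direction is loss of nuclei count meaning fewer cells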
# How it was run: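 Cell count from high-content imaging of Hoechst-labeled nuclei serves as viability/growth readout. Chemicals were applied to MCF-7 cells in eight concentrations for six hours, with fitting in both directions relative to DMSO.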
compound,measurement,setting,value
Cc1nc2ccccc2s1,outcome,[1],inactive
same,outcome,[2],inactive
same,outcome,[3],inactive
OCC(O)CN1CCN(c2ccccc2)CC1 (stereo not given),outcome,[1],inactive
same,outcome,[4],inactive
COc1ccc(CCC(=O)c2c(O)cc(O[C@@H]3O[C@H](CO)[C@@H](O)[C@H](O)[C@H]3O[C@@H]3O[C@@H](C)[C@H](O)[C@@H](O)[C@H]3O)cc2O)cc1O,outcome,[1],inactive
same,outcome,[3],inactive
same,outcome,[5],inactive
CC(Oc1ccccc1)C(=O)N[C@@H]1C(=O)N2[C@@H]1SC(C)(C)[C@@H]2C(=O)O (stereo not given in full),outcome,[1],inactive
same,outcome,[4],inactive
same,outcome,[3],inactive
same,outcome,[5],inactive
Cc1ccc(N)cc1[N+](=O)[O-],outcome,[1],inactive
same,outcome,[5],inactive
OCC1(CO)COC(C(Cl)(Cl)Cl)OC1,outcome,[1],inactive
same,outcome,[4],inactive
same,outcome,[5],inactive
O=C1C(CCS(=O)c2ccccc2)C(=O)N(c2ccccc2)N1c1ccccc1 (stereo not given),outcome,[1],inactive
same,outcome,[5],inactive
CCCOCC(C)OCC(C)O (stereo not given),outcome,[1],inactive
same,outcome,[4],inactive
same,outcome,[3],inactive
same,outcome,[5],inactive
NC(=O)[C@@H]1CSSCCC(=O)N[C@@H](CCCCN=C(N)N)C(=O)NCC(=O)N[C@@H](CC(=O)O)C(=O)N[C@H](Cc2c[nH]c3ccccc23)C(=O)N2CCC[C@H]2C(=O)N1 ([Mpa][hArg]GD[dW]PC-NH2; disulfide 1-7),outcome,[1],inactive
same,outcome,[4],inactive
same,outcome,[5],inactive
C=CCSSSCC=C,AC50,[1],8.68 µM (active)
same,outcome,[4],inactive
same,outcome,[3],inactive
O=C(O)Cc1csc(-c2ccc(Cl)cc2)n1,outcome,[1],inactive
same,outcome,[4],inactive
same,outcome,[5],inactive
NC(=O)N1c2ccccc2CC(=O)c2ccccc21,outcome,[1],inactive
same,outcome,[4],inactive
same,outcome,[5],inactive
same,outcome,[6],inactive
same,outcome,[7],inactive
same,outcome,[8],inactive
O=C(O)[C@H]1/C(=C/CO)O[C@@H]2CC(=O)N21,outcome,[1],inactive
same,outcome,[4],inactive
same,outcome,[5],inactive
CC(=NCc1ccccc1)c1ccccc1O,outcome,[1],inactive
same,outcome,[4],inactive
same,outcome,[3],inactive
same,outcome,[5],inactive

# — PubChem BioAssay (EPA / NIEHS)
